Tau FP inhib = inhibitors of human tau fibril formation; K18 P301L tau heparin fibrillization, Alexa594 FP, 6 h; Potency, µM (top dose mostly 57.7 µM), hits mostly inhibitors; P10636; 0.39% of 280,000 active; note: nearly all actives have a fitted effect of over 55% in size
Target sequence (P10636 561-689 P618L limits assumed): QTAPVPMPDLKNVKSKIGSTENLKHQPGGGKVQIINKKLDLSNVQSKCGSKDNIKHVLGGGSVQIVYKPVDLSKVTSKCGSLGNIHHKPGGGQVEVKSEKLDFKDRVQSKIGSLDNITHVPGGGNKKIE
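FP of Alexa 594-tau after heparin (20 uM) induction. Substrate: human K18 P301L, 15 uM unlabeled, 0.24 uM labeled. Buffer 100 mM sodium acetate pH 7. 6 hr, 37 C.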
ALDH1A1 block = ALDH1A1 (human) enzyme inhibition. P00352. Purified ALDH1A1, NADH fluorescence, propionaldehyde substrate. Potency, µM (doses to about 75.3 µM), most hits filed as inhibitors. 7.3% of 220,000 active. AID 1030; active = well fitted inhibition curve with a large enough effect, not every such curve was filed as active; inconclusive = small, poorly fitted or top-dose-only effect, or another doubt; inactive = no such curve, though single readings can be large or run the other way
Target sequence (P00352 whole entry, looked up): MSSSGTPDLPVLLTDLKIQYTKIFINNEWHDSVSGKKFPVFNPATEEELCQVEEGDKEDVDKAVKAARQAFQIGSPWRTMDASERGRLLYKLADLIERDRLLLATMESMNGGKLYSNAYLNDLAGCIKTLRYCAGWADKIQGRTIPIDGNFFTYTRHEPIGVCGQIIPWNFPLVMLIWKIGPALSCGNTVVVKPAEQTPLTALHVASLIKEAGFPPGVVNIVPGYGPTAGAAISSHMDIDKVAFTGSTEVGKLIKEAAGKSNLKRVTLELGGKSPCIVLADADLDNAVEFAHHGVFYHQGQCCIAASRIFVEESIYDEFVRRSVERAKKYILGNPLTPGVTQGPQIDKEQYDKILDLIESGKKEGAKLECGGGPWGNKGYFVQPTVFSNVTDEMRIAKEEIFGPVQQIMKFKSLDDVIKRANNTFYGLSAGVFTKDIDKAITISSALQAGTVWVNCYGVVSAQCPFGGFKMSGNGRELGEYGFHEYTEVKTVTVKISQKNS
Tau ThT inhib = tau fibrillization inhibition (ThT binding); P10636; recombinant tau K18 P301L, heparin-induced fibrillization, ThT fluorescence; Potency, µM (highest dose often 57.4 µM), usual class: inhibitors; 2.1% of 270,000 active; note: nearly all actives have a fitted effect of over 55% in size
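Tau K18 P301L fragment (15 uM unlabeled plus 0.24 uM Alexa 594-labeled) in 100 mM sodium acetate pH 7 with compound, fibrillization induced by 20 uM heparin for 6 hr at 37 C. Thioflavin T (30 uM) added, fluorescence read after 1 hr (ex 450, em 510 nm).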
NPSR antagonist = antagonists of human neuropeptide S receptor cAMP signaling; Q6W5P4; CHO-NPSR cells, cAMP TR-FRET, antagonist mode; Potency, µM (titrated, usually from 38.3 µM), hits mostly inhibitors; 1% of 220,000 active; note: nearly all actives have a fitted effect of over 50% in size
Tau fluor cs = counter-screen for tau fibril formation inhibitors; tau K18 P301L (four-repeat tau fragment) Alexa594 fluorescence, heparin fibrillization; Potency, µM (series often up to 57.7 µM); 0.93% of 280,000 active; note: nearly all actives have a fitted effect of over 55% in size
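Human K18 P301L tau (15 uM unlabeled plus 0.24 uM Alexa 594-labeled, final) in 100 mM sodium acetate pH 7 was mixed with compound and 20 uM heparin and incubated 6 hr at 37 C.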
HPGD inh = HPGD (human) dehydrogenase inhibition | P15428 | Potency, µM, usual class: inhibitors | 4.3% of 150,000 active | AID 894 | purified HPGD, NADH fluorescence kinetic, PGE2 substrate; active = well fitted inhibition curve with a large enough effect, not every such curve was filed as active; inconclusive = small, poorly fitted or top-dose-only effect, or another doubt; inactive = no such curve, though single readings can be large or run the other way
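NADH formation kinetics: reaction with 30 uM PGE2 and 1 mM NAD+ (final), 20 nM enzyme, Tris-HCl pH 8 with Tween 20, after 15 min compound preincubation at room temperature. Fluorescence change, last versus first of five reads.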
A number is an active result; n = inactive; u = inconclusive; x = not tested or not shown; [ ] = remark or other dose. In the library only some 9.5% were active in any assay of this set; here they are far more common. Unless noted, calls come from the whole dose curve; as a rule, active = well fitted curve in the direction sought with a large enough effect; inconclusive = small, poorly fitted or top-dose-only effect, or another doubt; inactive = no such curve, though single readings can be large; an effect the other way counts as inactive or inconclusive.

SMILES	Tau FP inhib	ALDH1A1 block	Tau ThT inhib	NPSR antagonist	Tau fluor cs	HPGD inh
COCCn1ccc2c(OCC(=O)Nc3cccc(OC)c3)cccc2c1=O	n	x	n	x	n	x
CCCCN(CCCC)S(=O)(=O)c1ccc(NC(=O)c2c(-c3ccccc3)noc2C)cc1	u	x	n	x	u	x
COc1cccc(C2C(C(=O)Nc3ccccc3)=C(C)N=c3s/c(=C/c4ccc(OCC(=O)O)cc4)c(=O)n32)c1 (centres undefined)	n	n	u	n	n	n
COc1cccc(NC(=S)N(CCc2ccc(OC)c(OC)c2)Cc2ccccn2)c1	n	u	n	n	n	x
CN1CCN(C(=S)c2ccc(-c3cc(Cl)ccc3Cl)o2)CC1	n	x	u	u	n	x
CN1C(=S)N(c2ccccc2)C(=O)/C1=C/c1cccs1	n	n	n	n	n	n
COC(=O)c1cccc(Nc2cc(C)nc(-c3ccccc3O)n2)c1	11.2µM	u	u	u	u	u
COc1ccc(-c2nnc(SCC(=O)Nc3ccc(F)cc3)s2)cc1	n	x	n	x	n	x
O=[N+]([O-])c1cc(-c2nc(-c3ccccc3)no2)ccc1NC1CCCC1	n	x	n	x	n	x
c1ccc2c(NCCN3CCOCC3)nc(-c3ccc4c(c3)OCO4)nc2c1	x	n	x	x	x	x
O=C(Nc1ccccc1)c1ccccc1NC(=O)C1CCCCC1	n	n	n	n	n	n
Cc1ccc2[nH]c(CN3CCC(CO)(CC4CCCCO4)CC3)c(C)c2c1 (centres undefined)	n	n	n	n	n	x
CCOC(=O)/C=C/C(=O)Nc1ccc(Oc2ccccc2)cc1	u	25µM	u	n	u	x
COC1C(O)COC1/C=C/c1ccccc1 (centres undefined)	n[11.6 µM]	n[13.5 µM]	n[11.5 µM]	x	n[11.6 µM]	x
CC(C)(C)C(=O)NC(=S)N1CCc2ccccc21	n	11.2µM	u	n	n	x
COc1ccc(N2C(=O)CC(Sc3n[nH]c(-c4cccc(C)c4)n3)C2=O)cc1 (centres undefined)	n	x	u	n	n	x
COc1ccc(S(=O)(=O)N(C)CC(=O)NCc2ccco2)cc1	n	35µM	u	n	n	n
CCCS(=O)(=O)N1CCC(C(=O)NC2CCC(C)CC2)CC1 (centres undefined)	n	13µM	n	n	n	x
O=C(Cn1nc(C(F)F)cc1C(F)F)NNC(=S)Nc1ccc([N+](=O)[O-])cc1	n	18µM	u	n	u	x
Nc1nnc(SCC(=O)c2ccc([N+](=O)[O-])cc2)s1	n	2.82µM	u	n	n	x
O=C(CSc1nc2ncc(Br)cc2[nH]1)Nc1ccc2c(c1)OCO2	n	25.1µM	u	n	n	x
CC(C)c1ccc(NCCC(=O)c2ccc(Br)cc2)cc1	n	3.98µM	n	n	n	n
Cc1cc(F)ccc1NC(=O)c1ccc(NS(=O)(=O)c2cc(C(C)(C)C)ccc2C)cc1	u	2.51µM	n	n	n	n
C#CC(C)(CC)NC(=O)c1cc2nc(C3CC3)cc(C(F)(F)F)n2n1 (centres undefined)	n	n	n	n	n	x
CCOC(=O)c1c(C)nc(C)c(C(=O)OCC)c1-c1ccc(O)c(OC)c1	n	16µM	n	n	n	x
SMILES	Tau FP inhib	ALDH1A1 block	Tau ThT inhib	NPSR antagonist	Tau fluor cs	HPGD inh
COc1ccc(-n2c(=O)c(-c3cccc(C#N)c3)nc3cnc(N4CCNCC4)nc32)cc1	x	n	x	x	x	x
COc1ccc(Oc2ncc3nc(-c4cccs4)c(=O)n(Cc4cccc(OC)c4)c3n2)cc1	x	u	x	x	x	n
CCOc1ccc(NC(=O)Cn2c(=O)n(CC(=O)NCCc3ccccc3)c(=O)c3sccc32)cc1	n	x	u	x	n	x
Cc1ccc(-c2noc(CN(C(=O)COc3cc(C)cc(C)c3C)C(C)C)n2)cc1	n	x	u	x	n	x
Cc1oc(-c2ccccc2Cl)nc1CSc1nc2c(c(=O)[nH]1)CCC2	n	n	n	n	n	2.8µM
O=C(N/N=C/c1c[nH]c2ccccc12)C1CC1c1ccccc1 (centres undefined)	n	n	u	n	14µM[quencher]	x
Cc1nnc(NC(=O)CCN2C(=O)/C(=C\c3ccccc3)SC2=S)s1	n	n	u	n	n	x
CN1/C(=C\C(=S)NC(=O)c2ccccc2Cl)C(C)(C)c2ccccc21	n	u	11.2µM	n	n	n
Cc1ccc(C)c(OC(=O)CSc2nnc(-c3ccc4c(c3)OCO4)o2)c1	n	x	n	x	n	x
CC1=CC(=O)C(C(C)C)=C/C1=N/OC(=O)c1cccc([N+](=O)[O-])c1	n	u	n	u	n	u
O=C(Cc1c(Cl)cccc1Cl)OCC(=O)N1CCN(C(=O)c2ccco2)CC1	n	32µM	n	n	n	x
COC(=O)Nc1sc2c(c1C(N)=O)CCCCCC2	n	8.9µM	n	n	n	14µM
CC1(O)CC2C(CC1O)C2(C)C (centres undefined)	n	n	n	x	n	n
O=C1NC(=O)C(Nc2cccc3ccccc23)S1 (centres undefined)	n	n	u	n	n	u
O=C(NCc1ccco1)c1cccc(-c2nnc(-c3ccccc3)o2)c1	n	u	n	n	n	12.6µM
NS(=O)(=O)c1ccc(O)c(N2C(=O)c3cccc4c(C(=O)O)ccc(c34)C2=O)c1	n	n	n	n	n	x
CCCCOCC1CC(CC#CCN2CCCCC2)C(=O)O1 (centres undefined)	n	25.1µM	n	n	n	x
Cc1cc(NC(=O)CSc2nc3c([nH]c4ccccc43)c(=O)n2-c2cccc(Cl)c2)no1	n	x	n	x	n	x
Cc1ccc(C(=O)O)cc1N=Cc1cc(Br)cc(Br)c1O	n	u	14µM	n	n	u
CCCC12CN3CCN(CC(C3)/C1=N\NC(=O)c1ccc(C(C)(C)C)cc1)C2	n	32µM	n	n	n	n
Cc1ccc(NC(=O)CN2C(=O)N/C(=C/c3cc(C)n(-c4ccc(C(=O)O)cc4)c3C)C2=O)cc1	n	u	u	n	n	x
CCOC(=O)c1sc(NC(=O)C2CC=CCC2C(=O)O)nc1C (centres undefined)	n	0.13µM	n	n	n	n
Cc1ccc(C)c(NNC(N)=S)c1	n	13µM	n	n	n	x
COc1ccc(NC(=O)CC(c2ccc(F)cc2)c2ccc(OC(C)C)cc2)cc1 (centres undefined)	n	0.2µM	n	n	n	n
COc1ccc(OC)c(CNC(=O)c2ccc(Sc3ccc(Cl)cc3)c(NC(C)=O)c2)c1	n	x	n	x	n	x
